Compound activity (PubChem BioAssay)
TRHR agonist – agonists of human TRH receptor. P34981. TRHR cells, calcium flux fluo-8, FDSS agonist mode. activation, % at 2 µM. hit rate 0.18% among 360,000. AID 493084; in the data active = activation above about 30%; note: 0% is about no effect
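Fluo-8-loaded TRHR cells; 10 s baseline, compound added, kinetic Ca2+ fluorescence read 1/s, agonist mode.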
KCNH2 3.1 inh – blocks the human KCNH2 3.1 channel isoform; hit rate 0.95% among 340,000; activity change, % (tested at about 1.8 µM); U2OS KCNH2 3.1, thallium flux FluxOr; stronger effect = lower value;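 active = maximum activity change below -70%; inconclusive = maximum activity change from -70% to -50%; inactive = maximum activity change above -50%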;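 note: thallium influx rate constant from kinetic fluorescence after stimulation buffer; % is set by controls: 0 for no effect and ±100 for the full control effect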
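Channel expression came from 3.1 mutant virus (1.77 x 10^8 /mL) applied to suspended U2OS cells for 4 h. Flux was tracked with FluxOr dye plus Red40 quencher, and kinetic rate constants normalized to controls.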
KCNH2 WT inh – KCNH2 (human, wildtype) channel inhibition; U2OS, BacMam KCNH2, thallium flux FluxOr; stronger effect = lower value; activity change, % at 1.84 µM; hit rate 0.37% among 340,000; AID 720551;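 active = maximum activity change below -70%; inconclusive = maximum activity change between -70% and -50%; inactive = maximum activity change above -50%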; note: % is set by controls: 0 for no effect and ±100 for the full control effect
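U2OS cells were transduced with wild-type KCNH2 virus (2.03 x 10^8 / mL) for 4 h at room temperature, then cultured overnight at 37 C. Thallium flux was read with FluxOr dye. Rate constants were normalized to DMSO controls.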
TRHR enhancer – TRH receptor (human) allosteric enhancement; TRHR cells, fluo-8 calcium fluorescence, EC20 TRH enhancement; enhancement, % at 2 µM; hit rate 0.66% among 360,000; AID 493056; in the data active = enhancement above about 30%; note: 0% is about no effect
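Enhancer read-out: after compound pinning and an initial kinetic agonist-mode read, an EC20 of TRH (10 nM final) was injected and fluo-8 calcium signal (Ex 480/Em 530) followed at 1 s/cycle for 100 cycles in TRHR-expressing cells.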
TRPML1 agonist – activates the human TRPML1 channel | Q9GZU1 | TRPML1-expressing cells, Ca2+ dye fluorescence, FDSS | activation, % (test concentration not listed) | hit rate 0.12% among 410,000 | AID 624414; in the data active = activation above about 50%; inconclusive = mostly about 30% to 49%; note: 0% is about no effect
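Tet-induced TRPML1-DL cells, 1,500 per well, cultured overnight, were loaded with a no-wash Ca2+ dye for 45–90 min. Calcium fluorescence was recorded on the FDSS for 110 s after compound addition, before the EC80 agonist (4 uM 54-4) was added.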
TRPML1 inh – blocks the human TRPML1 channel | Q9GZU1 | TRPML1-inducible cells, Ca2+ dye fluorescence, FDSS; stronger effect = lower value; inhibition of EC80 agonist-evoked calcium signal | activity change, negative = inhibition, % (no concentration beside the values) | hit rate 0.02% among 390,000 | AID 624415; in the data active = activity change below about -50%; inconclusive = between about -30% and that limit;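 note: stimulus is agonist 54-4 at its EC80 concentration; % is set by controls: 0 for no effect and ±100 for the full control effect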
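Calcium fluorescence in TRPML1-DL cells induced overnight with Tet: a 110 s read after compound pin addition, then a 110 s antagonist read after challenge with 54-4 at 4 uM final (EC80).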
Numbers without * were called inactive; ? = inconclusive; / = no result shown. Compounds with a hit are over-represented: about 1.7% of the library has one in this group of screens.

SMILES	TRHR agonist	KCNH2 3.1 inh	KCNH2 WT inh	TRHR enhancer	TRPML1 agonist	TRPML1 inh
Cc1noc(C)c1S(=O)(=O)N(C)C[C@H]1Oc2c(NC(=O)Nc3ccc(C(F)(F)F)cc3)cccc2C(=O)N([C@H](C)CO)C[C@@H]1C	/	-13	-5	/	-1	22
COc1cc(OC)c2c(C)cc(=O)oc2c1C(CCN1CCN(c2ccccc2)CC1)c1ccc2c(c1)OCO2 (centres undefined)	0	-103*	-92*	8	1	-19
Cc1ccc(S(=O)(=O)N2C[C@H]3[C@H]4C(=O)N(C)C(=O)[C@H]4CC(=O)[C@H]3[C@@H]2c2ccccc2F)cc1	/	/	/	/	0	0
CCCCN1CC(=O)N2[C@H](c3ccc(Cl)cc3)[C@@H]3C(=O)N(CC)C(=O)[C@@H]3[C@]2(C)C1=O	0	-115*	0	0	0	4
Cc1cccc(CNC(=O)Cn2nc(C)c3nn(-c4ccc(Cl)cc4)c(C)c3c2=O)c1	-1	/	/	-3	1	-4
COc1cc2nc(N3CCCCC3)nc(NC3CCN(C)CC3)c2cc1OC	/	/	/	/	0	/
CC(=O)N1CCN(C(=O)c2cccc(NS(=O)(=O)c3ccc(Br)cc3)c2)CC1	0	-45	-2	-9	1	-13
COc1cccc(-c2nc3n(n2)CCc2ccccc2-3)c1	/	0	7	/	-1	-4
COc1ccc(NC(=O)CN2CCN(CC(=O)Nc3cc(OC)cc(OC)c3)CC2)cc1	0	-81*	-26	-2	-1	-22
CC(C)CCN(C(=O)c1cn2ccccc2n1)c1c(N)n(Cc2ccccc2)c(=O)[nH]c1=O	-1	13	-7	3	0	14
O=C(Nc1ccccc1)Nc1nnc([C@H]2C[C@H](O)[C@@H](CO)O2)s1	/	/	/	/	0	/
COc1ccccc1C(=O)N1N=C(c2ccc(NS(C)(=O)=O)cc2)CC1c1cccs1 (centres undefined)	-1	2	/	34*	2	14
Cc1ccc(NC(=S)Nc2cccc(S(=O)(=O)Nc3c(C)n(C)n(-c4ccccc4)c3=O)c2)cc1	0	-4	4	32*	-1	22
COc1ccc(CNC(=O)C2CCC(=O)N(C3CCCCCC3)C2)c(OC)c1 (centres undefined)	/	17	-2	/	0	6
CCCCN(CCCC)CC(O)COc1ccccc1C(=O)Nc1ccccc1 (centres undefined)	0	-74*	22	-5	-1	-4
CCC(=O)NCCn1ccc2ccccc21	0	-5	-140*	0	0	32
Cc1ccc(OCC(=O)N2CCN(c3nnc(-c4ccccc4)c4ccccc34)CC2)cc1	0	-70*	-16	2	4	-13
O=C(Nc1ccccc1C(=O)OCc1cc(=O)n2c3c(sc2n1)CCCC3)c1ccc(F)cc1	1	/	/	0	1	13
Cc1nnnn1/C(=C\c1ccccc1)C(=O)OCC(=O)NC(C)(C)C	0	8	3	33*	0	-15
COc1ccc([S+](=O)([O-])N2CCN([S+](=O)([O-])c3ccc4c(c3)OCCO4)CC2)c(OC)c1	1	/	/	5	/	/
CSc1ccccc1NC(=S)NCc1ccc(Cl)cc1	-1	-7	-1	-6	2	-14
COC(=O)c1nnn(-c2nonc2N)c1CSc1nc2ccccc2s1	0	/	0	3	1	11
O=C(CN1CCN(c2nc(-c3ccc(F)cc3)cs2)CC1)Nc1ccc2c(c1)OCO2	-1	-124*	-1	-3	0	4
CC(=O)c1cccc(CN(C)CC2CCCN(CCc3ccccc3C)C2)c1 (centres undefined)	0	-22	6	-4	/	/
CCN(CC)S(=O)(=O)c1ccc(SCC(=O)c2c(N)n(C3CC3)c(=O)[nH]c2=O)nc1	/	-1	0	/	-1	-8
SMILES	TRHR agonist	KCNH2 3.1 inh	KCNH2 WT inh	TRHR enhancer	TRPML1 agonist	TRPML1 inh
O=C(O)c1ccc2c(=O)[nH]c(CN3CCOCC3)nc2c1	-1	1	-9	-4	-1	-9
CC(=O)c1ccc(S(=O)(=O)N2CCCC(N(C)CCc3ccccc3)C2)cc1 (centres undefined)	0	-94*	?	1	0	-9
CN1CCN(/C(=N\O)c2nonc2N)CC1	0	-8	9	-8	2	26
CCc1cc(C(=O)/C=C/c2cc3c(cc2C)OCCO3)c(O)cc1O	/	/	/	/	0	/
Cc1cc(Nc2cccc(Cl)c2Cl)n2ncnc2n1	-1	-3	-222*	-1	0	88
O=C(NC(=S)N(CCc1ccccc1)CCc1ccccc1)c1ccco1	0	14	-123*	-4	0	-3
CC(=O)c1ccc(NC(=O)c2ccc3c(c2)N(Cc2cccc(Cl)c2)C(=O)c2ccccc2S3(=O)=O)cc1	1	/	/	30*	4	5
O=C(CNC(=S)N(CCCN1CCOCC1)Cc1cccs1)NCc1ccc(Cl)cc1	0	-83*	-84*	1	1	-7
COC(=O)CCCn1cc(CN2CC(N3CCN(Cc4ccccc4F)CC3)CS2(=O)=O)nn1 (centres undefined)	/	/	/	/	-1	/
COc1ccc(S(=O)(=O)N2CCC(n3cnc4cc(C(F)(F)F)ccc43)CC2)cc1	1	-86*	-87*	1	0	33
COc1ccc(-c2cn3nc(N4CCCC(C(=O)NCc5ccccc5Cl)C4)sc3n2)cc1 (centres undefined)	0	/	/	7	0	-5
O=C(O)c1ccccc1C(=O)OC1CCCC2CCCC21 (centres undefined)	/	/	8	/	0	-6
c1ccc(CNc2nc3ccccc3[nH]2)cc1	0	1	-9	1	1	-8
O=C(Cn1c(=O)oc2cc(S(=O)(=O)N3CCCCC3)ccc21)N1CCCCC1	0	-106*	-22	-5	0	-10
C=CCCC(=O)N1C[C@H]2CON(C)[C@H]2C[C@H]1c1ccc(N2CCCCC2)cc1	/	/	/	/	-1	/
CC(C)(C)c1ccc(CN(Cc2ccccc2)C(c2ccccn2)c2nnnn2C(C)(C)C)cc1 (centres undefined)	0	-23	-4	-1	56*	3
Cc1ccc(Nc2nc(N)nc(CN3CCc4ccccc4C3)n2)cc1	0	-79*	-12	2	1	27
Cc1cc2c(s1)c1cnn(Cc3cc(F)cc(F)c3F)c(=O)c1n2C	0	/	/	-1	/	/
Cc1ccccc1-c1ccc(Nc2ccc(N3CCOCC3)cc2)nn1	-1	-73*	-33	0	0	-15
CN(CCO)CC(O)CN(c1ccccc1)c1ccccc1 (centres undefined)	-1	7	2	0	1	-24
CCCOC(=O)c1cccc(NC(=O)CSc2nnc3cc(C)c4ccccc4n23)c1	-1	/	/	4	2	-12
O=C(NCCN1CCOCC1)C(=O)NCC1CCCO1 (centres undefined)	0	-38	-3	34*	0	-6
CN(C)CCCNC(=O)/C(=C/c1ccc(-c2ccc([N+](=O)[O-])cc2)o1)NC(=O)c1ccccc1	4	-99*	?	2	9	7
